In the library only some 3.9% were active in any assay of this set; here they are far more common.
Tb PFK inh: qHTS Assay to Find Inhibitors of T. brucei phosphofructokinase | ATP-dependent 6-phosphofructokinase (Trypanosoma brucei brucei), O15648 | T. brucei PFK, ADP-Glo luminescence | Potency, µM (titrated, usually from 57.5 µM), inactives show at the highest dose activity, negative = inhibition, usual class: inhibitors | 330,000 tested, 0.17% active | AID 485367, 2010;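 note: 0% = uninhibited 1x PFK enzyme wells and -100% = no-enzyme wells; nearly all actives have a fitted effect of over 60% in size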
Target sequence (O15648 whole entry, looked up): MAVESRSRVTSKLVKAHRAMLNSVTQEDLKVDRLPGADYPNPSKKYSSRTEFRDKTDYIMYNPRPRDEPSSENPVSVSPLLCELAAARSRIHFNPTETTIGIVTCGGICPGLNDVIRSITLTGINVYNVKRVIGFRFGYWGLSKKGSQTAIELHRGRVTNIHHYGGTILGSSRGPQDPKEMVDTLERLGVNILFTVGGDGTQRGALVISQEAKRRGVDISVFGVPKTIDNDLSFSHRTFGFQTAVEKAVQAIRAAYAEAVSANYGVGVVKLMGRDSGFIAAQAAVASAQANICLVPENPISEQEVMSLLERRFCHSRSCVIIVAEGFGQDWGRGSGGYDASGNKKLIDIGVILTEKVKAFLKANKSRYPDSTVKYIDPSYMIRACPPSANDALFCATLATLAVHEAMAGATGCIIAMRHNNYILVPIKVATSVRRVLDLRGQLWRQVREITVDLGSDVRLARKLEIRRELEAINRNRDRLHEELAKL
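Luminescent ADP detection (ADP-Glo, two-step: ATP depletion then ADP-to-ATP conversion for luciferase) reported PFK activity after 45 min room-temperature reaction of 1.25 nM enzyme with 0.5 mM F6P and 0.1 mM ATP at pH 8.0.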
BRCA1 expr act: qHTS Assay to Identify Small Molecule Activators of BRCA1 Expression; MCF7-BRCA1-FFLuc reporter, luminescence, 48 h; response scale: scaled: vehicle 0%, 10 µM genistein 100%; Potency, µM (titrated, usually from 46.1 µM), for inactives: top-dose activation, usual class: activators; 380,000 tested, 1.1% active; AID 624202, 2012; note: nearly all actives have a fitted effect of over 80% in size
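Reporter cells (MCF7, BRCA1 promoter-firefly luciferase) received library compounds across a concentration series for 48 h. End-point luminescence was measured and concentration-effect curves derived after normalization.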
VDR inh: Inhibitors of the vitamin D receptor (VDR): qHTS. Vitamin D3 receptor (Homo sapiens), P11473. VDR-SRC2-3 peptide fluorescence polarization, 2 h. Potency, µM, without a hit: max response, negative = inhibition, hits mostly inhibitors. 400,000 tested, 0.93% active. AID 504847, 2011; note: % is set by controls: 0 for no effect and ±100 for the full control effect
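Two reagent solutions held at 4 deg C in the dark were dispensed, compounds pinned at 23 nl, and the mixture incubated 2 h at room temperature. Read-out: fluorescence polarization of VDR–SRC2-3 peptide binding.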
PLK1 PBD block: qHTS for Inhibitors of PLK1-PDB (polo-like kinase 1 - polo-box domain): Primary Screen; Serine/threonine-protein kinase PLK1 (Homo sapiens), P53350; Plk1 PBD binding of FITC phosphopeptide, fluorescence polarization; Potency, µM, for inactives: max response, negative = inhibition, actives largely listed as inhibitors; 360,000 tested, 2.8% active; AID 720504, 2013; note: series mostly up to about 57 µM; % is set by controls: 0 for no effect and ±100 for the full control effect; nearly all actives have a fitted effect of over 65% in size
* hit, by the source's call; ? = inconclusive; . = no result shown; ! = a repeat was not active; [ ] = dose if it differs, or a comment. Calls come from the whole dose curve; as a rule, active = well fitted curve in the direction sought with a large enough effect; inconclusive = small, poorly fitted or top-dose-only effect, or another doubt; inactive = no such curve, though single readings can be large; an effect the other way counts as inactive or inconclusive. Potency is the fitted concentration of half-maximal effect.

SMILES	Tb PFK inh	BRCA1 expr act	VDR inh	PLK1 PBD block
Nc1ccc2c(c1)Cc1cc([N+](=O)[O-])ccc1-2	2%	10µM*	1%	-10%
CCOC(=O)[C@]12Cc3cc(C)ccc3[C@H]1N(C(C)C)C(=O)c1ccccc12	.	-74%	.	11µM*
CCOC(=O)[C@]12Cc3cc(C)ccc3[C@H]1N(C1CCCCC1)C(=O)c1cc(OC)ccc12	.	-65%	.	2.4µM*
Cc1ccc(-n2c(O)c(/C=N/c3ncc(Br)cc3Br)c(=O)[nH]c2=O)cc1	2%	-3%	2%	-12%
CN1CC[C@@]2(C)c3cc(O)ccc3N(C)C12 (some centres undefined)	.	-16%	?	.
CC(=O)c1ccc(NC(=O)CSc2nc(=O)cc(N)n2-c2ccccc2)cc1	3%	10µM*	3%	-3%
O=C1NC(=O)N(Cc2ccccc2)C(=O)/C1=C/C=C/c1ccco1	?	-86%	?	122%
CC(=O)C[C@@H](c1ccccc1)c1c(O)c2ccccc2oc1=O	.	.	-3%	.
CCOc1nc(NC(C)C)nc(N2CC3CC(C2)c2cccc(=O)n2C3)n1 (centres undefined)	-1%	-79%	?	7.5µM*
CN(N=O)c1ccc(O)c(O)c1	.	.	35µM*	.
C=C1C(O)C2OC3(CCC(/C=C/C(C)C4CC(C)=CC5(OC(CC(C)(O)C(=O)O)CCC5O)O4)O3)CCC2OC1C(O)CC(C)C1OC2(CCCCO2)CCC1C (centres undefined)	.	.	13%	.
CCOC(=O)[C@]12Cc3c(cc(OC)c(OC)c3OC)[C@H]1N(C)C(=O)c1cc(OC)ccc12	.	-61%	.	13µM*
O=C1CCCC2C3CC(CN12)C1CCCCN1C3 (centres undefined)	.	.	16%	.
Oc1ccc(/C=N/NP(=S)(c2ccccc2)c2ccccc2)c(O)c1O	1%	6%[1.84 µM]	-15%	11µM*
COC(=O)C1=C(c2ccc(C(C)=O)cc2)C[C@@H]2CC[C@H]1N2C(=O)NCc1ccco1	-3%	11%	-15%	-8%
O=C(Nc1cccc(C(=O)Nc2cc(C(=O)Nc3ccc([S+](=O)([O-])[O-])c4cc([S+](=O)([O-])[O-])cc(SOOO)c34)ccc2F)c1)Nc1cccc(C(=O)Nc2cc(C(=O)Nc3ccc([S+](=O)([O-])[O-])c4cc([S+](=O)([O-])[O-])cc([S+](=O)([O-])[O-])c34)ccc2F)c1	.	.	40µM*	.
CCCCn1c(NC(=O)c2ccco2)c(C(=O)OCC)c2nc3ccccc3nc21	3%	-29%	-72%	-20%
COC(=O)N1CCC2(CCCN(C)C2)CC1	.	.	-13%	.
CN1C(=O)/C(=C/c2cccn2-c2ccc3ccccc3c2)C(=O)NC1=S	-10%	-32%	45µM*	0.53µM*
CS(=O)(=O)N1CCC2(CCCN(Cc3ccncc3)C2)CC1	.	.	-20%	.
CCCC(=O)O[C@@H]1[C@@H](C)[C@@]2(O)[C@@H](C=C(CO)C[C@@]3(O)C(=O)C(C)=C[C@@H]23)[C@@H]2C(C)(C)[C@]12OC(=O)CCC	.	.	11%	.
CCOP(=S)(OCC)Oc1ccc(Cl)cc1Cl	.	.	50µM*	.
CN1C(=O)C(=Cc2c(OCc3cnc(Cl)s3)ccc3ccccc23)C(=O)N(C)C1=O	?	23%	?	4.7µM*
Cc1cccc(N2C(=O)/C(=C/N3CCN(C(=O)c4ccco4)CC3)C(=O)NC2=S)c1	0%	-13%	16%	?
COc1ccc2c3c([nH]c2c1)C(C)=NCC3	4%	0%	-10%	1%
SMILES	Tb PFK inh	BRCA1 expr act	VDR inh	PLK1 PBD block
COc1ccc(CN2C(=O)NC(=O)/C(=C\c3cc(OC)c(OC)c(OC)c3)C2=O)cc1	-9%	0%	50µM*	8.4µM*
CC[C@H](C)[C@H](NC(=O)[C@@H]1CCCN1C(=O)[C@H](CCC(=O)O)NC(=O)[C@@H](NC(=O)[C@H](Cc1ccccc1)NC(=O)[C@@H]1CCCN1C(=O)[C@@H](N)Cc1ccc(O)cc1)C(C)C)C(=O)O	.	.	0%	.
O=C(Nc1ccccc1)N1CC2(CCN(C(=O)Oc3ccccc3)CC2)C1	.	.	5%	.
O=C(Nc1cccc(F)c1)N1CC2(CCNCC2)C1	.	.	40µM*	.
CCCC(C)(COC(N)=O)COC(=O)NC1CC1 (centres undefined)	.	.	2%	.
O=C1NC(=O)N(c2ccc3c(c2)OCO3)C(=O)/C1=C/c1ccc(N2CCCCC2)o1	-1%	-1%	-7%	102%
CC(=O)OC1CC[C@@]2(C)C3CC(=O)[C@]4(C)C(C(C)=O)=CCC4C3CC[C@H]2C1 (some centres undefined)	.	.	2µM*	.
CN1C(=O)COc2c(C(=O)N[C@@H]3CN4CCC3CC4)cc(Cl)cc21	.	.	1%	.
COc1ccc(C#Cc2ccc3c(c2)O[C@H](CN(C)C(C)=O)[C@H](C)CN([C@@H](C)CO)S3(=O)=O)cc1	.	4%	.	24µM*
O=C1NC(=O)N(Cc2ccco2)C(=O)/C1=C\c1cccn1CCOc1ccc(Cl)cc1	-9%	19%	-27%	1.9µM*
C[C@H]1CC[C@@H]2[C@@H](C)[C@H]3C(CC4C5CC=C6CC(O[C@@H]7O[C@H](CO)C(O[C@@H]8O[C@@H](C)[C@H](O)[C@@H](O)[C@H]8O)[C@H](O)[C@H]7O[C@@H]7O[C@@H](C)[C@H](O)[C@@H](O)[C@H]7O)CC[C@]6(C)C5CC[C@@]43C)N2C1 (some centres undefined)	.	.	-10%	.
C[C@]12CCC3C(CC[C@H]4C[C@@H](O)CC[C@]34C)[C@H]1CC[C@H]2O (some centres undefined)	5%	-25%	-10%	-3%
CC1=C[C@@H]2c3cccc4[nH]cc(c34)C[C@H]2N(C)C1	-3%	0%	50µM*!	?
C(=C/c1ccccc1)/CN1CCN(CCOC(c2ccccc2)c2ccccc2)CC1	.	.	-7%	.
N#CC(C#N)=Cc1ccc(O)cc1	.	.	50µM*	.
S=C=NCc1ccccc1	.	.	40µM*	.
CCCCCCC(=O)O[C@H]1CC[C@H]2[C@@H]3CCC4CC(=O)C=C(C)[C@]4(C)[C@H]3CC[C@]12C (some centres undefined)	.	.	-18%	.
CCOC(=O)[C@]12Cc3cc(C)ccc3[C@H]1N(Cc1ccccc1)C(=O)c1cc(F)c(F)cc12	.	-72%	.	11µM*
CCOC(=O)[C@]12Cc3ccccc3[C@H]1N(C)C(=O)c1cc(OC)ccc12	.	-26%	.	13µM*
C[C@@H]1O[C@@H](O[C@H]2CC[C@@H](O[C@H]3[C@H](O)C[C@H](c4ccc5c(c4O)C(=O)C4=C(C5=O)[C@@]5(O)C(=O)C[C@](C)(O[C@H]6CC[C@H](O[C@H]7C=CC(=O)[C@H](C)O7)[C@H](C)O6)C[C@@]5(O)C=C4)O[C@@H]3C)O[C@H]2C)C=CC1=O	.	.	2µM*	.
CC(C)CN1CC2(CCN(C(=O)Oc3ccccc3)CC2)C1	.	.	1%	.
CCCCCN1C(=O)c2ccccc2[C@@]2(C(=O)OCC)Cc3cc(OC)ccc3[C@@H]12	.	-73%	.	5.3µM*
CCOC(=O)[C@]12Cc3ccccc3[C@H]1N(CCC(=O)OC)C(=O)c1ccccc12	.	-29%	.	9.5µM*
CCOC(=O)[C@]12Cc3cc(C)ccc3[C@H]1N(Cc1ccccc1)C(=O)c1ccccc12	.	-27%	0%	-8%
COc1ccc(NC(=O)O/N=C/c2ccccc2)cc1	1%	?	-3%	4%

Screening results from PubChem BioAssay.
